Laboratory results reported in ChEMBL document CHEMBL3988442, “University of Dundee, Small-Polar-MMV Screening Library” (2021).
About 13,000 (27%) of roughly 48,000 compounds showed an effect of 50% or more. The list shows a part of the results.

test system: Wolbachia pipientis; assay: Anti-Wolbachia Cell-Based Screen; assay type: functional; set-up: scale not given: in the data most compounds retested in dose-response had high values; details: 5 µM

Row | Structure (SMILES) | Percent Effect [%]
1 | O=C(C[S+]([O-])Cc1cccc(F)c1)NC1CCCC1 (stereo not drawn) | -2.524
2 | O=C(c1cnccn1)N1CCN(Cc2csc(-c3ccccc3)n2)CC1 | 5.031
3 | Cc1cccc(C2CCCN(C(=O)CN3CCCC3=O)C2)c1 (stereo not drawn) | -1.59
4 | O=C(CN1CCC(C(=O)c2cc(F)ccc2F)CC1)NC1CC1 | -20.5
5 | C[S+]([O-])CCCNC(=O)c1cc(Br)c2c(c1)OCCO2 (stereo not drawn) | -5.642
6 | CC(C)C(=O)N1CC[C@@H]2[C@H](CC1)N(Cc1cccnc1)CCS2(=O)=O.O=C(O)C(F)(F)F.O=C(O)C(F)(F)F | 86.93
7 | COc1ccc(NC(=O)NC(C)c2nc[nH]n2)cc1 (stereo not drawn) | -2.331
8 | CC(Cn1cc(Cl)cn1)C(=O)Nc1ccc(CN2CCCCCC2)cc1 (stereo not drawn) | 106.4
9 | O=C(NC1CC1)c1cn(C2CCN(c3cc(C4CC4)ncn3)CC2)nn1 | -15.81
10 | COCCNc1ccc(-c2noc([C@@H]3CCCN3)n2)cn1 | 5.755
11 | CC(=O)N1CC2(CCCN(Cc3ccc(Cl)cc3)C2)Cc2ccccc21 (stereo not drawn) | 131.8
12 | O=C(c1ccc(-c2cccs2)cc1F)N1CCN(CCO)CC1 | -12.79
13 | COc1ccccc1C(C)CC(=O)N1CCCS1(=O)=O (stereo not drawn) | -3.86
14 | Cc1cc(C(=O)N2CCCC(c3nncn3C)C2)no1 (stereo not drawn) | 92.93
15 | Cc1cccc(C(C(=O)N2CCN(C(=O)c3ccc[nH]3)CC2)N(C)C)c1 (stereo not drawn) | 8.522
16 | CC(=O)NCC(=O)NC1CCc2c(ccc(=O)n2CC2CC2)C1 (stereo not drawn) | -21.87
17 | CN(c1ccncn1)C1CC2(CCN(C(=O)CCc3cccs3)C2)C1 (stereo not drawn) | -6.442
18 | c1coc(-c2noc(CN3CCc4c(ncn4C4CC4)C3)n2)c1 | -13.05
19 | CS(=O)(=O)NCCC(=O)N1CCC(Cc2ccc(CO)cc2)C1 (stereo not drawn) | 5.18
20 | Fc1ccc(-c2nnc(CN3CCn4c(nnc4C4CC4)C3)o2)cc1 | -8.144
21 | COCCN1C[C@@H]2CN(c3cnccn3)C[C@@H]2C1=O | -23.71
22 | CS(=O)(=O)N1CC[C@]2(O)CCN(c3ccnc(N)n3)C[C@@H]2C1 | -18.71
23 | O=C1NC(C(=O)NCc2cccnc2Oc2ccccc2F)CO1 (stereo not drawn) | 117.3
24 | COc1ccc(CN2CCCCC2c2n[nH]cc2-c2cc(C)no2)cc1.Cl (stereo not drawn) | 84.19
25 | O=C(Nc1nnn[nH]1)c1ccc(I)c(F)c1 | 14.38
26 | CC(C)Nc1cc(-c2c[nH]nc2C2CCN(C(=O)C3CC3)C2)ccn1 (stereo not drawn) | 259.2

Row | Structure (SMILES) | Percent Effect [%]
27 | FC(F)(F)COCCN1CCCC(c2noc(C3CC3)n2)C1 (stereo not drawn) | 7.435
28 | CCS(=O)(=O)N1Cc2c(Cn3ccnc3)nn(C(C)C)c2C1 | 9.692
29 | N#Cc1cnc(N2CCC3(CC2)OCCO3)nc1N | 125
30 | Cc1nn(C)c(C)c1C(C)NC(=O)c1cc(CN2CCC(O)CC2)on1 (stereo not drawn) | -4.084
31 | COc1ccc(CCN2CCCC(Cn3nc(C)nc3C)C2)cc1 (stereo not drawn) | 9.645
32 | CC(C)(N)C(=O)N1CCCC(c2cncc(Oc3cccnc3)n2)C1 (stereo not drawn) | 102.7
33 | NC(=O)COc1ccc(CN2CCNC(C(=O)NC3CC3)C2)cc1Cl (stereo not drawn) | -45.28
34 | O=C(C1CC1)N1CC[C@H]2[C@@H]1CCC(=O)N2c1ccccc1 | 23.82
35 | CN1C(=O)COc2ccc(C(=O)Cn3cnc4ccsc4c3=O)cc21 | 115.3
36 | COc1ccc(CCNc2cc(-c3nc(C)no3)ccn2)cc1OC | -4.716
37 | Cn1nc(C(=O)N(CC(F)(F)F)c2cccc(Cl)c2)ccc1=O | -17.45
38 | CC(C)Sc1ccc(C(C)NC(=O)Cn2cccnc2=O)cc1 (stereo not drawn) | -6.353
39 | NC(=O)c1ccc(NC(=O)N2CCN(c3cccs3)CC2)c(F)c1 | -5.895
40 | COCc1ncc(-c2nccn2CCN(C)C)cn1 | 3.066
41 | CC(C)=CCN1CC2(CCN(Cc3ncc[nH]3)CC2)CC1=O | -7.691
42 | CN(CCO)C[C@@H]1CN(C(=O)c2cccc(OC(F)F)c2)C[C@@H]1CO | 95.7
43 | Cc1cccc(CN(C(=O)CS(C)(=O)=O)C(C)C)c1 | -6.499
44 | O=c1[nH]c2nc(NCC3CCCO3)ncc2c(=O)n1-c1cccc(F)c1 (stereo not drawn) | -6.626
45 | Cc1cccc(N2CCc3ncnc(C4CC4)c3CC2)n1.O=C(O)C(F)(F)F | -0.7923
46 | CCOCCn1nc(C)cc1C(=O)N1CCN(C(C)C)C(CC)C1 (stereo not drawn) | 12.32
47 | COc1ccc2nc(C)c(C(=O)NCCN3CCS(=O)(=O)CC3)cc2c1 | 7.609
48 | O=C(Cc1ccccc1Br)NCC(=O)Nc1cn[nH]c1 | -11.75
49 | CC(C)(C)OC(=O)NC1(c2noc(-c3ccoc3)n2)CCC1 | -12.02
50 | CNC(=O)C(C)(C)NC(=O)c1cc(COc2ccccc2OC)[nH]n1 | 6.418
51 | Cc1ccc(C(=O)NCCCNS(C)(=O)=O)c(=O)[nH]1 | 10.14
52 | Cc1csc(NC(=O)[C@@H]2C[C@H]3[C@H](CCN3S(C)(=O)=O)O2)n1 | 118.9

Row | Structure (SMILES) | Percent Effect [%]
53 | Cc1cc(C)n(CCC2CC(=O)Nc3cc(O)c(C)cc32)n1 (stereo not drawn) | -2.617
54 | COc1cccc(CN(C)Cc2ccccc2C#N)c1OC | -9.098
55 | CCS(=O)(=O)N1Cc2ccnn2CC(c2nc(C)no2)C1 (stereo not drawn) | -5.084
56 | CCS(=O)(=O)N1CCCn2c(nc(CN3CCCC3)cc2=O)C1 | 124.6
57 | c1nc(N2CCCC2Cn2cncn2)c2ccsc2n1 (stereo not drawn) | -0.0676
58 | CS(=O)(=O)c1ccc(CNC[C@H]2COCc3nc4ccccc4n32)cc1 | -0.06058
59 | COCCNCc1cc2c(C)cc(C)cc2n2c(=O)n(C)nc12 | 88.13
60 | CN(CC1Cc2ccccc2CN1C)c1nc(N)nc2c1CCNCC2 (stereo not drawn) | -3.797
61 | CCN(CC)S(=O)(=O)N(C)Cc1ccncc1 | -6.423
62 | Cc1ccc(N2CC[C@]3(O)CCN(CCN4CCCC4=O)C[C@@H]3C2)nn1 | -23.37
63 | COc1cc(N2C[C@H]3CN(CC(=O)N(C)C)C(=O)[C@H]3C2)ncn1 | -6.391
64 | Cc1cccc(CN2C[C@@H]3CN(C(=O)C4CCOC4)C[C@@H]3C2=O)c1 (stereo partly drawn) | 100.9
65 | Cc1ccccc1C(=O)Nc1ccc(OC2CCN(C)CC2)cc1 | -1.73
66 | C=C(C)COc1ccccc1NC(=O)N1CCCCC1CO (stereo not drawn) | -1.415
67 | Cc1nccn1-c1cc(CNC(=O)C(C)(C)C)ccn1 | 9.207
68 | Cn1nc(CNC(=O)CC#N)c2c1CN(CC1CC1)CC2.O=C(O)C(F)(F)F | -7.895
69 | CS(=O)(=O)NC[C@H]1OC[C@H]2CN(CCc3ccccc3)CC[C@H]21.O=C(O)C(F)(F)F | 87.13
70 | O=C(O)C(F)(F)F.O=C1N(c2ccsc2)CCC12CCCN(CC1CC1)C2 (stereo not drawn) | 0.74
71 | CCO[C@@H]1CC[C@H]2[C@H]1OCCN2C(=O)c1nn(C)c2ccccc12 | 106.4
72 | Cc1ccc(C(=O)Nc2cc(C(N)=O)ccc2CN(C)C)cc1Cl | -14.19
73 | Cc1ccccc1N1CCCN(C(=O)c2cn(C)c3ccccc23)CC1 | 5.002
74 | CC(=O)NCCSCCOc1cccc(Br)c1 | -2.574
75 | Cc1nc(N2CCCC2)nc2c1CN(C(=O)N(C)C)CC2 | 100.4
76 | Cc1nc2c(c(NC(C)C)n1)CCN(C(=O)CCO)CC2 | 103
77 | CS(=O)(=O)NC(=O)c1cnc2c(cnn2C2CCCC2)c1 | -4.215
78 | Cn1cnc2c1CCN(Cc1csc(C3CCCC3)n1)C2 | 102.6

Row | Structure (SMILES) | Percent Effect [%]
79 | O=C(O)c1cc2c(c(S(=O)(=O)N(CCCO)c3ccccc3)c1)CCC2 | -6.874
80 | CCCN1CC2(CCN(C)CC2)CC1C(=O)NCCn1nc(C)nc1C (stereo not drawn) | -19.15
81 | Cc1cnccc1CN1C[C@@H](O)[C@H](Oc2ccccc2)C1 | -5.554
82 | O=C(O)C(F)(F)F.O=S(=O)(C1CC1)N1CCc2ncnc(-c3ccncc3)c2CC1 | -12.42
83 | COc1ccc(CNC(=O)CCc2nnc3ccccn3c2=O)cc1 | 126.1
84 | CN(C)C(=O)CCS(=O)(=O)Cc1cc(Cl)c2c(c1)OCCO2 | 3.114
85 | Cc1ccc(CS(=O)(=O)Cc2nc(N)nc(N(C)C)n2)cc1 | 10.59
86 | CCNC(=O)Cc1ccc(-c2cccc3c2CCNC3)cc1 | 110.7
87 | CCCn1cc(-c2cc(C(=O)N(C)C)c3cccc(C)c3n2)cn1 | 108.4
88 | CCCNC(=O)c1ccc(-c2ccco2)[nH]c1=O | 7.034
89 | COCC1CCN(C(=O)c2cc(O)nc(CC(C)C)c2)CC1 | 9.231
90 | NC(=O)C1CCN(CCc2ccc(NCc3cscn3)cc2)CC1 | 0.9786
91 | CC(Cn1cccn1)NC(=O)Nc1nnc(C2CC2)s1 (stereo not drawn) | -3.463
92 | CC(C(=O)Nc1ccc(N2CCCC2)nc1)n1cncn1 (stereo not drawn) | -0.2792
93 | Cc1nn(C)c(N2CCOCC2)c1CNCc1ccnn1C | 142.8
94 | O=C(NCc1cccs1)NCC(O)c1ccoc1 (stereo not drawn) | 136.2
95 | CC(C)Oc1ncccc1CNC(=O)C1CCCN(C(=O)C2CC2)C1 (stereo not drawn) | -12.74
96 | Cc1cccc(S(=O)(=O)N2CCC3(CC2)CC(N(C)C)CO3)c1 (stereo not drawn) | -10.34
97 | COCC1Cn2nnc(-c3cnn(C)c3)c2CN1Cc1cccs1.O=C(O)C(F)(F)F (stereo not drawn) | 105.4
98 | Cc1ccc(-c2ncc(C(=O)N3CCCC(CCN)C3)c(O)n2)cc1 (stereo not drawn) | 0.928
99 | Cc1cc(F)cc2c(NCC(C)(C)C(N)=O)c(C#N)cnc12 | -8.15
100 | CC(=O)N1CCC(C(=O)NCCc2c[nH]c3cc(C)ccc23)CC1 | 104
101 | O=C(Cc1ccsc1)N1CCCC(c2n[nH]c3ncccc23)C1 (stereo not drawn) | 100.9
102 | Cc1cc(C(F)(F)F)cc(N2CCC3(CCC(=O)N(CCO)C3)CC2)n1 | 8.685
103 | O=C(c1ccncc1F)N1CCCC1c1nc(-c2ccccc2)n[nH]1 (stereo not drawn) | 0.33
